VDR inh: Inhibitors of the vitamin D receptor (VDR): qHTS; Vitamin D3 receptor (Homo sapiens), P11473; actives 0.93% (n = 400,000); Potency, µM, for the others: max response, negative = inhibition, actives largely listed as inhibitors; VDR-SRC2-3 peptide fluorescence polarization, 2 h; further: potency means the concentration at half of the fitted maximal effect; on the % scale 0 is the no-effect control and ±100 the full control effect
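Compounds are added to VDR with labelled SRC2-3 coactivator peptide and held 2 h at room temperature. Inhibition of the VDR–peptide interaction is then read as a change in fluorescence polarization.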
KCNH2 3.1 inh: qHTS for Inhibitors of KCHN2 3.1: Mutant qHTS | activity change, % (tested at about 1.8 µM) | AID 720553, 2013 | actives 0.95% (n = 340,000) | U2OS KCNH2 3.1, thallium flux FluxOr; stronger effect = lower value;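 active means maximum activity change below -70%; inconclusive means maximum activity change from -70% to -50%; inactive means maximum activity change above -50%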;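 further: thallium influx rate constant from kinetic fluorescence after stimulation buffer; on the % scale 0 is the no-effect control and ±100 the full control effect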
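Channel expression came from 3.1 mutant virus (1.77 x 10^8 /mL) applied to suspended U2OS cells for 4 h. Flux was tracked with FluxOr dye plus Red40 quencher, and kinetic rate constants normalized to controls.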
PLK1 PBD inh: qHTS for Inhibitors of PLK1-PDB (polo-like kinase 1 - polo-box domain): Primary Screen; Serine/threonine-protein kinase PLK1 (Homo sapiens), P53350; Plk1 PBD binding of FITC phosphopeptide, fluorescence polarization; Potency, µM, for the others: max response, negative = inhibition, hits mostly inhibitors; actives 2.8% (n = 360,000); further: potency means the concentration at half of the fitted maximal effect; series mostly up to about 57 µM; on the % scale 0 is the no-effect control and ±100 the full control effect; nearly all actives have a fitted effect of over 65% in size
CBFb-RUNX1 inh: qHTS Assay for Compounds Blocking the Interaction Between CBF-beta and RUNX1 for the Treatment of Acute Myeloid Leukemia | Runt-related transcription factor 1 (Homo sapiens) + Core-binding factor subunit beta … | AlphaScreen CBFb-His/RUNX1-biotin binding, biochemical | Potency, µM (series often up to 59.8 µM), for inactives: at the top dose activity, negative = inhibition, most hits filed as inhibitors | 230,000 tested, under 10 active; further: % of control where 0% means no effect
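Bead-based AlphaScreen assay; binding partners His-tagged CBF-beta and biotinylated RUNX1 at 30 nM each. Compound exposure 15 min after a 20-min protein preincubation; bead step 90 min; all steps at room temperature.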
hERG WT inh: qHTS for Inhibitors of KCHN2 3.1: Wildtype qHTS; Voltage-gated inwardly rectifying potassium channel KCNH2 (Homo sapiens), Q12809; U2OS, BacMam KCNH2, thallium flux FluxOr; stronger effect = lower value; activity change, % at 1.84 µM; actives 0.37% (n = 340,000);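 active means maximum activity change below -70%; inconclusive means maximum activity change between -70% and -50%; inactive means maximum activity change above -50%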; further: on the % scale 0 is the no-effect control and ±100 the full control effect
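U2OS cells were transduced with wild-type KCNH2 virus (2.03 x 10^8 / mL) for 4 h at room temperature, then cultured overnight at 37 C. Thallium flux was read with FluxOr dye. Rate constants were normalized to DMSO controls.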
MBNL1-CUG inh: qHTS Assay for Inhibitors of MBNL1-poly(CUG) RNA binding; actives 0.036% (n = 280,000); AID 2675, 2010; TR-FRET MBNL1-His/biotin-(CUG)12 binding, 665/545 ratio; Muscleblind-like protein 1 (Homo sapiens), Q9NR56; Potency, µM (top dose mostly 57.5 µM), inactives show at the highest dose activity change, negative = inhibition, usual class: inhibitors; active means well fitted inhibition curve with a large enough effect in the signal ratio, with a control signal flat, not every such curve was filed as active; inconclusive means small, poorly fitted or top-dose-only effect, or effect the other way, or a change in a side signal; inactive means no such curve, though single readings can be large or run the other way; the % refers to the signal ratio; further: potency means the concentration at half of the fitted maximal effect; on the % scale 0 is the no-effect control and ±100 the full control effect
Target sequence (Q9NR56 whole entry, looked up): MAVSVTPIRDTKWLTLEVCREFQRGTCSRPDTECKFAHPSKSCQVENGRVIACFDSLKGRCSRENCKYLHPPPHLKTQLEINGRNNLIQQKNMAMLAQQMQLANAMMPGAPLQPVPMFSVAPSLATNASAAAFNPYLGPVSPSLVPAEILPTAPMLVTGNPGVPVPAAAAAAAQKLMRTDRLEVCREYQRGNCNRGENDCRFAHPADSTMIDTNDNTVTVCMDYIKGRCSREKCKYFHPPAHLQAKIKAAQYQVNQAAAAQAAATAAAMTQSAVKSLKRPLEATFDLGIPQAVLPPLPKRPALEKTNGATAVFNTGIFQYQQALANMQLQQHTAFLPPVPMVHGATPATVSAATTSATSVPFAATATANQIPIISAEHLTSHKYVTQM
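Compounds (final 92 nM to 58 uM) are added to His-tagged MBNL1 and biotin-(CUG)12, then terbium anti-His antibody and streptavidin-XL665 (5 nM final). After 60 min at room temperature, the 665/545 nm ratio is read.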
* hit, by the source's call; ? = inconclusive; / = no result given. Shown are actives, neighbours in structure and some others; about 3.8% of the full set was active somewhere. Unless noted, the call rests on the fitted dose curve; in most records, active means well fitted curve in the direction sought with a large enough effect; inconclusive means small, poorly fitted or top-dose-only effect, or another doubt; inactive means no such curve, though single readings can be large; an effect the other way counts as inactive or inconclusive.

SMILES	VDR inh	KCNH2 3.1 inh	PLK1 PBD inh	CBFb-RUNX1 inh	hERG WT inh	MBNL1-CUG inh
COc1cc(/C=C2/C(=N)N3C(=NC2=O)SN=C3S(=O)(=O)C(C)C)ccc1OS(=O)(=O)c1ccccc1	/	/	/	/	/	-2.6%
COc1ccc(NC(=O)CSC2CCCCC2)cc1	14.3%	13.1	-4.0%	12.6%	-17.0	-8.9%
COC(=O)c1sc(-c2ccccc2)cc1NC(=O)c1cccc(F)c1	18.2%	/	/	/	/	/
CS(=O)(=O)c1cc([N+](=O)[O-])c(Sc2nc3ccccc3[nH]2)c([N+](=O)[O-])c1	35.5µM*	-6.0	1.5µM*	1.6%	-1.3	?
O=C(c1ccco1)N1CCN(CCCCN2C(=O)c3ccccc3C2=O)CC1	-2.7%	1.7	-11.8%	8.0%	25.8	23.1%
CCN(Cc1ccc(OC)c(COC)c1)CC1CCCN(CCc2cccc(F)c2)C1 (stereo unspecified)	-8.7%	-71.9*	0.8%	/	49.9	-3.8%
COC1=C(Nc2ccc(O)cc2)C(=O)c2ccccc2C1=O	25.1µM*	-1.9	-11.4%	?	-6.3	?
CCCOc1ccc(C(=O)CCN2CCCCC2)cc1	39.8µM*	-6.8	13.4µM*	-7.8%	26.1	5.1%
Cc1ccc(OC(=O)C2c3ccccc3Oc3ccccc32)cc1C	-6.7%	-19.6	-5.4%	-3.6%	-131.2*	/
CCOc1ccc2nc(Cl)c(C3CC(c4ccco4)=NN3S(=O)(=O)c3ccccc3)cc2c1 (stereo unspecified)	-7.4%	-70.9*	?	-16.4%	-32.3	-7.8%
Cc1ccc(C(=O)Nc2nc(=O)n(C(=O)c3ccccc3C)s2)cc1	22.4µM*	4.3	?	-4.1%	1.6	-27.0%
CN(Cc1ccco1)c1nc(-c2ccoc2)nc2ccccc12	44.7µM*	/	/	/	/	/
CCOC(=O)c1nnc2c(Br)c(-c3ccccc3)nn2c1C	?	-0.2	29.9µM*	-0.6%	-10.5	?
O=C(Cn1cnc2sc3c(c2c1=O)CCCC3)NCC(=O)Nc1c(F)cc(F)cc1Br	-14.2%	5.7	29.9µM*	/	-9.9	-1.3%
CCOC(=O)NC(=O)/C(C#N)=C\NNc1ncc(C(F)(F)F)cc1Cl	1.3%	9.6	-19.2%	26.8%	-71.1*	/
O=C(Nc1cccc(S(=O)(=O)N2CCOCC2)c1)C1CCCC1	10.4%	13.0	-4.9%	/	39.3	/
O=C(c1cccn2c(=O)c3ccccc3nc12)N1CCN(Cc2ccc3c(c2)OCO3)CC1	3.7%	-11.6	-5.3%	6.3%	24.9	10.1%
Cc1ccc(S(=O)(=O)c2nc(C)oc2N2CCOCC2)cc1	-17.2%	6.2	21.2µM*	-3.3%	-4.3	-7.4%
O=S(=O)(c1ccccc1)N1CCC2(CCCN(c3cccc(-c4ccccc4)c3)C2)CC1	-19.2%	/	/	/	/	/
CCOc1ccc(NC(=O)CC2C(=O)N(c3cccc(OC)c3)C(=O)N2CCOC)cc1 (stereo unspecified)	-27.1%	9.8	29.9µM*	6.9%	-10.5	1.0%
Cc1ccc(-n2nnc3c(=O)n(CC(N)=O)cnc32)cc1	-12.2%	-7.8	1.3%	/	-2.3	-3.4%
CCCCCCCCCCCCCCNCCO	0.7%	/	/	/	/	/
CCOc1ccc2nc3ccc4[nH]onc4c3c2c1	-13.8%	-4.1	-11.4%	/	-12.1	/
CCN(CC)c1ccc(/C=C(/C#N)c2nc3ccc(C)cc3[nH]2)c(OC(C)C)c1	26.5%	?	-20.8%	-23.9%	-70.3*	10.7%
COC(=O)c1ccc(NC(=O)C(=O)NCC2CCCO2)cc1 (stereo unspecified)	-29.5%	3.0	29.9µM*	3.2%	-3.7	-5.7%
SMILES	VDR inh	KCNH2 3.1 inh	PLK1 PBD inh	CBFb-RUNX1 inh	hERG WT inh	MBNL1-CUG inh
O=C(NCc1ccc(Cl)cc1)c1cccnc1	3.2%	6.4	23.8µM*	8.1%	2.8	-3.2%
Cc1cccc2c1-c1sc(C(=O)N3CCN(c4ccc(F)cc4)CC3)cc1CO2	10.2%	/	/	/	/	/
COc1cccc(NC(=O)c2cc3c(=O)n4ccccc4nc3n(CC(C)C)c2=N)c1	0.9%	-93.3*	1.6%	-1.8%	-73.8*	-4.5%
Cc1cccc(NCCC(=O)c2ccc([N+](=O)[O-])cc2)c1C	?	-82.5*	?	6.1%	3.9	?
CC(C)(C)OC(=O)N1CCC(c2c(C(=O)N3CCCCC3)cnn2-c2ccccc2Cl)CC1	7.2%	/	/	/	/	/
c1ccc(C2NCCc3ccccc32)cc1 (stereo unspecified)	?	12.2	26.7µM*	7.3%	9.6	0.1%
O=[N+]([O-])c1ccc(Sc2cccc3cccnc23)c([N+](=O)[O-])c1	?	0.1	6.7µM*	/	2.6	?
O=C(O)C1CC(=O)N(Cc2ccc(F)cc2)C1 (stereo unspecified)	-12.1%	9.0	26.7µM*	6.5%	11.2	-3.0%
C/C=C/C=C\C(=O)Nc1cccc(C2=NOC3(C2)C[C@H](C(N)=O)N(C(=O)/C=C/C)C3)c1 (stereo partly specified)	?	-176.8*	-26.7%	6.7%	-1.8	0.7%
CCCCC(CC)C(=O)Nc1ccc(C)c(O)c1 (stereo unspecified)	?	-10.4	29.9µM*	1.7%	-4.2	-0.6%
COCCn1c(SCC(=O)NCc2ccc3c(c2)OCO3)nnc1C(C)C	1.3%	-4.0	-5.3%	/	8.7	-1.6%
O=C(CSc1nnc(-c2ccccc2)c(-c2ccccc2)n1)NCc1ccco1	-3.4%	-12.0	21.2µM*	-1.7%	0.6	?
CCCN1C(=O)/C(=C/c2ccc(C)o2)NC1=S	/	/	/	-1.9%	/	8.8%
CSc1ccc(/C=N/n2c(COc3ccccc3)n[nH]c2=S)cc1	2.3%	-11.1	33.6µM*	/	-7.7	-1.3%
CCC(=O)c1ccc(OCCSc2ncccn2)cc1	-5.6%	6.7	26.7µM*	12.1%	3.6	-12.0%
Cc1cc(C)c(OCC(O)CNC(C)(C)C)c(C)c1 (stereo unspecified)	-22.6%	6.7	23.8µM*	-6.2%	0.5	-15.6%
O=C(/C=C/c1ccc(NC(=O)c2ccccc2-c2ccccc2C(=O)O)cc1)c1ccccc1	20µM*	-7.1	-16.1%	/	-2.0	0.3%
CCOC(=O)CCCCC(=O)c1[nH]c(=O)[nH]c1CSc1nnc2c3cc(Br)ccc3n(C)c2n1	/	/	/	-0.6%	/	?

Screens: PubChem BioAssay, National Center for Advancing Translational Sciences (NCATS)
